# FLuc counter – firefly luciferase modulation, counter-screen for miR-21 project | purified FLuc, Km substrates, luminescence inhibition | actives 6.9% (n = 360,000) | P08659 | Potency, µM (doses to about 57.5 µM), usual class: inhibitors; note: nearly all actives have a fitted effect of over 55% in size
# Target sequence (P08659 whole entry, looked up): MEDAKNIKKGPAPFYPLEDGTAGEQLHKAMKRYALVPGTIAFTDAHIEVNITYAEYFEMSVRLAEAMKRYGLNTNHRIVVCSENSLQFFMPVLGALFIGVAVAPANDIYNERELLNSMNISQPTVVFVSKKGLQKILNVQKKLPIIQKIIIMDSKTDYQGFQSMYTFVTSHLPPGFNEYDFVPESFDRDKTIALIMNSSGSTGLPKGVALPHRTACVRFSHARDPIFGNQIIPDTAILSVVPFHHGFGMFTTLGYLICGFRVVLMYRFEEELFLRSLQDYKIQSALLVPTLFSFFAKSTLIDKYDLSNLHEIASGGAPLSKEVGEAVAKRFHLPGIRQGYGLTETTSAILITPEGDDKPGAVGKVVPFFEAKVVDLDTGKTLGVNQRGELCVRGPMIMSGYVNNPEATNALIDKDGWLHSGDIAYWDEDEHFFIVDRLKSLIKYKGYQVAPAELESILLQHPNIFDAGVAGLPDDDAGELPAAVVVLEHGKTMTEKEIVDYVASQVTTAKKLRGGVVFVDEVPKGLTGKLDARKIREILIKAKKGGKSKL
#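 Purified P. pyralis luciferase, 10 nM final, with Km-level 10 uM D-luciferin and 10 uM ATP in 50 mM Tris acetate pH 7.5, 10 mM Mg acetate, 0.01% Tween-20, 0.05% BSA; 6-point qHTS titration about 60 µM downward; luminescence read.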
# Rab9 prom act – Rab9 promoter activation; Huh7 Rab9 promoter-luciferase reporter, luminescence, 24 h; Potency, µM (highest dose often 9.22 µM), most hits filed as activators; actives 2.8% (n = 320,000); note: nearly all actives have a fitted effect of over 60% in size
#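 Huh7 cells stably carrying Rab9 promoter–luciferase reporter, plated 1500 cells/well, compound added after 2 h and incubated 24 h at 37 °C; luciferase luminescence then read after 10 min with detection reagent.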
# ELG1 genotoxic – induces genotoxicity in HEK293T cells with luciferase-tagged ELG1; HEK293T ELG1-luciferase reporter, luminescence, 16 h; Potency, µM (top dose mostly 46 µM), actives largely listed as activators; actives 1.3% (n = 330,000); note: nearly all actives have a fitted effect of over 60% in size
#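 16 hr compound incubation (37 °C, 5% CO2) of HEK293T cells carrying luciferase-tagged ELG1; luciferase then measured by ONE-Glo luminescence after 30 min at RT.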
# SMN2 splice up – SMN2 splice variant enhancement; HEK293 SMN2-luciferase splicing reporter, luminescence, 30-36 h; Potency, µM (top dose mostly 46.1 µM), hits mostly activators; actives 2.8% (n = 210,000); AID 1458; note: nearly all actives have a fitted effect of over 55% in size
#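 HEK293 cells carry an SMN2 […]–luciferase reporter in which exon 7 inclusion puts luciferase in frame. Cells were plated 10-12 h before compound addition, then incubated 30-36 h at 37C. ONE-Glo luminescence was read; sodium butyrate at 4.5 mM final served as control.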
# NPC1 prom act – activates the NPC1 promoter; Huh7 NPC1 promoter luciferase reporter, 24 h; Potency, µM (titrated, usually from 9.22 µM), hits mostly activators; actives 2.4% (n = 320,000); AID 485313; note: nearly all actives have a fitted effect of over 60% in size
#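 NPC1 promoter–luciferase Huh7 cells; 24 h compound; luminescence.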
# Hits are given with their value; . = inactive; ? = inconclusive; / = not tested or not shown; [ ] = another dose, or the depositor's remark. Sampled rows, rich in hits. Any-hit rate of the full collection: about 7.5%. Calls come from the whole dose curve; as a rule, active = well fitted curve in the direction sought with a large enough effect; inconclusive = small, poorly fitted or top-dose-only effect, or another doubt; inactive = no such curve, though single readings can be large; an effect the other way counts as inactive or inconclusive.
SMILES,FLuc counter,Rab9 prom act,ELG1 genotoxic,SMN2 splice up,NPC1 prom act
N#C/C(=C/c1ccc(-c2ccccc2[N+](=O)[O-])o1)C(N)=O,.,.,.,.,.
O=C(Nc1ccc(-c2cn3ccccc3n2)cc1)c1cc(Br)ccc1O,/,/,/,.[9.22 µM],/
CCOc1ccc(/C=N/NC(=O)CNC(=O)c2ccc(S(=O)(=O)N3CCOCC3)cc2)cc1,.,.,.,.,.
CCOC(=O)c1ccc(-c2ccc(/C=N/NC(=O)Cc3nnc(N)s3)o2)cc1,?,3.16µM,.,/,2.51µM
CCCn1nc(NS(=O)(=O)c2cccc3nonc23)c2cc3cc(C)ccc3nc21,11µM,.,.,/,.
COc1cc(NS(=O)(=O)c2ccc(N/C=C(\C#N)c3nc4ccccc4o3)cc2)nc(OC)n1,.,.,.,.,.
CCn1c(COc2ccccc2OC)nc2ccccc21,17µM,.,.,/,.
CCCCCCN1CC(O)=C(c2nc3ccccc3[nH]2)C1=N,.,.,.,/,.
Nc1nnc(-c2ccncc2)s1,.,.,.,.,.
COc1ccc(N2CCN(C(=O)c3cc(-c4cccs4)nc4ccccc34)CC2)cc1,?,.,.,.,.
O=C(Cc1cccc([N+](=O)[O-])c1)Nc1cccc(C(=O)N2CCCCC2)c1,/,/,.,/,/
CC(Oc1ccc2ccc(=O)oc2c1)C(=O)NCC1CCC(C(=O)O)CC1 (stereo not given),.,.,.,/,.
Cc1oc(-c2ccccc2)nc1C(=O)O,.,.,.,/,.
O=C(Nc1ccccc1)Nc1ccc(NC(=O)c2ccccc2O)cc1,.,.,.,/,.
CCCN1C=CC(=C2C(=O)c3ccccc3C2=O)C=C1,0.067µM,0.0003µM,.,.,3.2e-05µM
Cc1nn(Cc2c(F)c(F)c(F)c(F)c2F)c(C)c1NC(=O)c1cccc(COc2ccc(Cl)cc2)c1,12µM,?,.,18µM,?
CCN(c1ccc(Cl)cc1)S(=O)(=O)c1nnc(NC(=O)c2ccccc2C)s1,.,/,/,/,/
CC(C)(C)c1ccc(C(=O)Nc2cccc([N+](=O)[O-])c2)cc1,1.69µM,2.24µM,?,11.2µM,2.51µM
Cc1cccc(NC(=O)Cc2c(F)cccc2Cl)n1,15µM,3.2µM,?,/,2.5µM
O=C(CCc1nc2ccccc2s1)OCc1ccccc1,.,.,.,.,.
S=c1[nH]nc(Nc2ccc(Cl)cc2)s1,?,.,.,/,.
COc1ccc(N=NC2C(=O)N(c3ccccc3)N=C2C)cc1 (stereo not given),19µM,.,.,/,.
O=C(O)c1ccc(N/N=C/C=C/c2ccccc2)cc1,0.6µM,0.25µM,?,/,0.32µM
O=C(NCc1cccnc1)c1ccc(COc2ccccc2Cl)cc1,?,.,.,.,.
CC(C)c1ccc(NC(=O)COc2ccc(F)cc2C(=O)c2cnn(-c3ccccc3)c2)cc1,9.5µM,?,.,?,.
SMILES,FLuc counter,Rab9 prom act,ELG1 genotoxic,SMN2 splice up,NPC1 prom act
CCNC(=S)NNC(=O)c1cc(-c2ccc(OCC)cc2)nc2ccccc12,0.024µM,?,.,.,?
N#C/C(=C\c1ccc(OCc2ccc(Cl)cc2)cc1)C(=O)Nc1cccc(C(=O)O)c1,.,.,?,/,.
Nc1ccc2oc(C3CCCCC3)nc2c1,23.9µM,?,?,11.2µM,?
Cc1ccccc1OCC(=O)N/N=C/c1sc(=O)n(Cc2cccc(C(=O)O)c2)c1Cl,.,.,.,/,.
Fc1ccc(Nc2ncnc3c2nc2n3CCCCC2)c(F)c1,21µM,/,/,/,/
O=C(Cc1ccccc1[N+](=O)[O-])OCC(=O)c1c[nH]c2ccccc12,11µM,?,.,/,?
O=C(Oc1ccc(-c2ccccc2)cc1)N1CCOCC1,21µM,2µM,?,?,2.8µM
O=C1N/C(=N/N=C/c2ccc(F)cc2)SC1c1ccccc1 (stereo not given),15µM,.,.,/,.
Cc1ccccc1/C=c1\s/c(=C\C(=O)C(C)(C)C)[nH]c1=O,17µM,.,.,.,.
Cc1ccc2ncccc2c1,.,.,.,.,.
COc1ccc(CN2CCSCC2)cc1C,.,.,.,.,.
O=C(Nc1ccc2oc(-c3ccncc3)nc2c1)c1ccc(Br)o1,.,.,.,/,.
CC(C)/C=N/NC(=O)c1cccc(N2CCCC2=O)c1,.,.,.,.,.
CCCCNc1c(CN)cnc2cc(Cl)ccc12,/,/,/,.[9.22 µM],/
O=C(Nc1cccc(C(F)(F)F)c1)c1cc(S(=O)(=O)N2CCCC2)c[nH]1,17µM,/,/,/,/
Cc1ccsc1/C=N/NC(=O)c1ccccn1,8.5µM,2.5µM,?,11µM,2µM
N#C/C(=N\Nc1ccccc1)C(=N)N1CCOCC1,?,.,.,.,.
O=S(=O)(c1ccc(-n2cnnn2)cc1)N1CCNCC1,.,.,.,/,.
NNC(=O)c1cccc(COc2ccccc2Br)c1,7.6µM,0.89µM,?,13µM,0.35µM
Cc1ccc(C(=O)/C=C/c2ccc3c(c2)OCO3)o1,2.39µM,.,.,.,.
CC(=O)Nc1ccc(NC(=O)CSc2ccc(-c3ccc(-n4ccnc4)cc3)nn2)cc1,?,.,.,/,.
COc1ccc(-c2nc(CCNC(=O)c3cccs3)cs2)cc1,27µM,.,?,.,.
O=C(N/N=C/c1ccco1)c1cc(-c2cccc3ccccc23)n[nH]1,17µM,.,.,.,.
O=C(CSc1nnc(-c2cccnc2)o1)Nc1ccccc1F,.,3.2µM,?,/,3.2µM
C/C(=N\NC(=O)c1cc(-c2ccco2)nc2ccccc12)c1cccnc1,13µM,.,.,.,.
SMILES,FLuc counter,Rab9 prom act,ELG1 genotoxic,SMN2 splice up,NPC1 prom act
CC1Cn2c(nnc2-c2ccc(F)cc2)S1 (stereo not given),.,.,.,.,.
CN(C)c1ccc(NC(=O)c2ccc(COc3cccc(Cl)c3)o2)cc1,9.5µM,.,?,.,.
O=C(COc1ccc(Cl)cc1)Nc1ncccn1,19µM,.,21µM,.,.
Cc1cc2oc(=O)c3c(c2cc1OC(=O)c1ccco1)CCCC3,.,.,.,.,.
O=C(O)COn1c(-c2ccccc2)nc2ccc(Cl)cc21,4.78µM,.,?,?,.
CCOc1ccc(C(=O)Nc2ccc3[nH]ncc3c2)cc1,1.35µM,1.41µM,.,/,1.26µM
CCc1cc(=S)n2c([nH]c3ccccc32)c1C#N,23.9µM,.,.,/,.
O=C(NCCc1cccnc1)c1cc(COc2ccc(F)cc2Cl)on1,19µM,.,.,/,.
Cc1ccc(N/N=C(\C#N)C(=N)N2CCCCCC2)cc1,2.69µM,0.794µM,1.83µM,2.24µM,0.501µM
COc1ccc(/C=C2\SC(=O)N(CCC(=O)N3CCCCC3CCO)C2=O)cc1 (stereo not given),9.5µM,.,.,/,.
O=C(c1cc(COc2c(F)cccc2F)on1)N1CCC(c2ccncc2)CC1,.,.,.,/,.
COc1ccccc1N1CCN(C(=O)C(OC(C)=O)c2ccccc2)CC1 (stereo not given),.,.,.,.,.
Cc1cc(C(=O)Nc2ccc3c(c2)OCO3)no1,.,.,.,/,.
O=C(Nc1cccc(C(F)(F)F)c1)Nc1nnc(N2CCCCCC2)s1,.,/,/,/,/

# Screening results: PubChem, National Center for Advancing Translational Sciences (NCATS)
